High-throughput results from PubChem BioAssay.
Shown are actives, neighbours in structure and some others; about 3.8% of the full set was active somewhere.
pCIP destab = lowers stability of the mouse p/CIP coactivator protein; AID 1984; decrease of EGFP signal, % at 10 µM; F442A p/CIP-EGFP cells, EGFP fluorescence, 16 h; 290,000 tested, 0.01% active; Q05BA5;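 active = EGFP signal decrease of at least 30% at 10 µM or well 3 SD below plate mean, unless failing retest; inactive = the rest, including hits failing retest or dose response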
Target sequence (Q05BA5 1-1403): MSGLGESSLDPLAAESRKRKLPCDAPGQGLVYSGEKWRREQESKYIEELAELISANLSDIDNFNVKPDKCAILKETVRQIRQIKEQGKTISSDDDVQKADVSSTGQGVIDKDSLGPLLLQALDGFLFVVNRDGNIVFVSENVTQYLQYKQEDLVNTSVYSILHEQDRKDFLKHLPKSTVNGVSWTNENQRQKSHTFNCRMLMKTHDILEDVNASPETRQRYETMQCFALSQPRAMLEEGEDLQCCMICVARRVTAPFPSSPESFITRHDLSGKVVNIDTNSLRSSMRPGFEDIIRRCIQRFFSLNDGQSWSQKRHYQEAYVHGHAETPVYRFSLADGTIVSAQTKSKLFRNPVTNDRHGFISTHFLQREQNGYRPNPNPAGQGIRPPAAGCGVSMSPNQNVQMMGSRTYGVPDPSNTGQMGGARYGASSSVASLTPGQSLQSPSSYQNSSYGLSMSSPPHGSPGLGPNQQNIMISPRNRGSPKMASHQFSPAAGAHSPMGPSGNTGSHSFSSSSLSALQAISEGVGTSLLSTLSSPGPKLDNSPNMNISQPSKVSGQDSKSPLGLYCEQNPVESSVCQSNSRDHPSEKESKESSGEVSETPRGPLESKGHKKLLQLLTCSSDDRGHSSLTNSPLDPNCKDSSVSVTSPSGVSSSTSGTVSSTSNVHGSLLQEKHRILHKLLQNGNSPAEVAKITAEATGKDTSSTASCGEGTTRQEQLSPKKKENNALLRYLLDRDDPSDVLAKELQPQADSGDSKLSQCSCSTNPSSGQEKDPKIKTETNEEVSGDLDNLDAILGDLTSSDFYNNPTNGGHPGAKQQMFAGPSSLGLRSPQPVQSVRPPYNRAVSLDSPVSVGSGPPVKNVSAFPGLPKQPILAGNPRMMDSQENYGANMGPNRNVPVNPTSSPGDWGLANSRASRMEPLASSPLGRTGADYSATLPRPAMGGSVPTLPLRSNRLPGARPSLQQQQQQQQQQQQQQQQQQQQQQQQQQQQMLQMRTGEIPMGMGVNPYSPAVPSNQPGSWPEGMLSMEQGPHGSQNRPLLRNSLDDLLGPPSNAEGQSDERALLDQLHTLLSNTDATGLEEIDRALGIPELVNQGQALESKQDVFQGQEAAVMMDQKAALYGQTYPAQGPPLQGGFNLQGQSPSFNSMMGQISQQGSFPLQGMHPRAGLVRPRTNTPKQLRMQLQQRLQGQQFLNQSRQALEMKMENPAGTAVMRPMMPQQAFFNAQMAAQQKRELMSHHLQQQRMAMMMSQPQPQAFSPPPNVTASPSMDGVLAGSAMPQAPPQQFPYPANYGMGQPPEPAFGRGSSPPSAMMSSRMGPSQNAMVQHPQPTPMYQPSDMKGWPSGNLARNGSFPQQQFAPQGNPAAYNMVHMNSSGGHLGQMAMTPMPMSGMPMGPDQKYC
HSF1 inhib = HSF1 inhibition | AID 2098 | 300,000 tested, 0.77% active | activity change, negative = inhibition, % at 7.5 µM (by protocol) | NIH3T3-HGL HSE-luciferase, MG132-induced, luminescence 8 h; stronger effect = lower value;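 active = more than half of replicate wells show activity change below -50%, luminescence cut by over half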;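 also: luciferase reports HSF-1 transcriptional activity via heat shock element; 0% = median of DMSO wells and -100% = zero luminescence signal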
NALP1 inh = NALP1 inhibition; S. cerevisiae NALP1/ASC/caspase-1 growth, X-gal OD620, 72 h; 280,000 tested, 0.61% active; inhibition, % at 10 µM; in the data active = inhibition mostly above about 24%, no sharp cut-off; inactive = mostly below about 32%
HSF1 activator = increases HSF-1 driven luciferase reporter signal. NIH3T3-HGL HSF-1 luciferase reporter, MG132, 8 h; 100% = twice DMSO control signal. activation, % at 9 µM. 300,000 tested, 1.7% active;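 active = mean replicate activation of at least 50% with a set share of replicates each reaching 50%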;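 also: 0% = median of the neutral control wells and 100% = twice that signal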
Hsp70 activator = Hsp70 transcriptional activation, primary screen. HeLa Hsp70 promoter luciferase reporter, luminescence; scaled: vehicle 0, proteasome-inhibitor control 100%. activation, % at 10 µM. 200,000 tested, 0.04% active;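 active = activation above the mean across all tested compounds plus 3 SD, cutoff set per campaign, cut at about 5.5% in these data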;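 also: 100% = MG132 at 30 µM as the positive control and 0% = DMSO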
HSP90 inh = inhibitors of HSP90 luciferase refolding in rabbit reticulocyte lysate; luciferase refolding luminescence, 3 h; inhibition, % at 5.6 µM; 290,000 tested, 0.91% active; AID 1789;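 active = inhibition above the screen-wide mean plus 3 SD, computed separately per campaign, cut at about 16% in these data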;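 also: 0% = DMSO wells and 100% = 60 µM geldanamycin wells; inhibitors lower the luminescence because luciferase stays unfolded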
* marks the source's active call; other numbers are inactive results; · = no result shown.

SMILES	pCIP destab	HSF1 inhib	NALP1 inh	HSF1 activator	Hsp70 activator	HSP90 inh
NC(=O)[C@H]1CC2(CC(c3cccc(NC(=O)[C@H]4CCC(=O)N4)c3)=NO2)CN1C(=O)c1cc([N+](=O)[O-])cc([N+](=O)[O-])c1 (stereo partly drawn)	0	-1	-21	-7	·	·
S=C(Nc1ccc(Cl)cc1)c1nc2ccccc2s1	-12	-26	19	-36	0	-2
Cc1ccc(C(=O)NCC(=O)NCC(=O)OCC(=O)c2ccc(F)cc2)cc1	-10	-62*	33	-70	0	0
Cc1ccc(N2CCC(N3CCN(C4CCCCC4)C(CCO)C3)CC2)cc1 (stereo not drawn)	-2	2	4	-5	0	3
Clc1ccc(OCCCNCc2ccccc2)c2ccccc12	-13	-36	50*	-40	·	2
Cc1ccc(CNC(=O)c2cc3ccccc3oc2=O)cc1	·	-11	·	2	·	·
Cc1nc2cc(NC(=O)c3ccc(Br)s3)ccc2s1	-6	34	9	56*	·	0
COc1ccc(Br)cc1CN1CCN(Cc2c[nH]c3ccccc23)CC1	-6	10	12	55*	·	-1
COc1ccc(C(=O)COC(=O)CCN2C(=O)C3C4CC(C(Br)C4Br)C3C2=O)cc1 (stereo not drawn)	-3	-62*	11	-71	0	-2
O=C(Nc1ccccc1)c1nnsc1S(=O)c1ccc(Cl)cc1 (stereo not drawn)	5	208	-1	157*	0	0
CC1(C)N=C(C(=O)c2ccccc2)N(O)C1(C)O (stereo not drawn)	-12	-6	33*	-12	1	4
CCn1nc(C)c(CN2CCN(Cc3ccsc3)C(CCO)C2)c1C (stereo not drawn)	2	0	-14	1	0	6
O=C(CCS(=O)(=O)c1cccc2nonc12)NCc1ccc(Cl)cc1	-2	3	14	-7	0	0
CC(C)c1ccc(NC(=O)N(CCc2nc3ccccc3[nH]2)C2CCCC2)cc1	4	-61*	11	-60	0	3
CCOC(=O)c1sc(NC(=O)CSc2nncs2)c(C(=O)OCC)c1C	-28	39	8	56*	0	-2
CCN(CC)CCNCc1cc(Cl)ccc1OCc1ccccc1F	-3	-61*	28	-71	0	2
OC12CCCCC1C(c1ccc3c(c1)OCO3)N(Cc1ccccc1F)CC2 (stereo not drawn)	-6	28	-9	57*	0	2
O=C(CN(Cc1ccco1)C(=O)Cn1nnc(-c2cccs2)n1)NCC1CCCO1 (stereo not drawn)	5	-4	-1	-1	0	1
COc1ccccc1OCc1nnc(SCC(=O)N2CCCC2)o1	-7	-5	-11	-13	·	2
Cc1ccc(S(=O)(=O)N2CCN(C(=O)CSc3ccc(Cl)cc3)CC2)cc1	-13	26	25	75*	·	-2
CCOc1ccc(OCc2ccc(C(=O)NCC3CCCO3)o2)cc1 (stereo not drawn)	-4	4	31	2	0	16*
Cc1ccc(NC(=O)COc2ccccc2C=O)cc1Cl	-12	44	-2	80*	0	-1
CCOc1ccc(N2CC(C(=O)Nc3ccncc3)CC2=O)cc1 (stereo not drawn)	0	7	6	10	·	2
O=C(O)c1cc2cc(F)ccc2[nH]1	0	-64*	15	-72	0	-4
CCCCNC(=S)NNC(=O)c1nn(C)cc1Cl	6	1	-6	10	0	1
SMILES	pCIP destab	HSF1 inhib	NALP1 inh	HSF1 activator	Hsp70 activator	HSP90 inh
COc1ccccc1NC(=O)CSc1c2c(nc3ccccc13)CCC2	-4	13	18	9	0	-2
Nc1n[nH]c2cc(=O)n(-c3cccc(C(F)(F)F)c3)nc12	-8	8	-13	-2	-1	-2
CC[C@@]12C(=O)N(c3ccc(C)cc3)C(=O)N1[C@H](c1ccc(Br)cc1)[C@@H]1C(=O)N(C(C)(C)C)C(=O)[C@@H]12	-6	5	-4	23	·	-2
CCOC(=O)c1sc(=NC(=O)c2ccccc2)n(C)c1C	1	14	3	61*	0	-8
CCN(CC)C(=O)c1cc(-c2ccc(Br)cc2)on1	-8	25	3	58*	0	-5
CC(=O)c1c(C)[nH]c(C(=O)Nc2cc(C)cc(C)c2)c1C	2	17	-5	36	0	1
